Results from PubChem BioAssay AID1421 (Emory University Molecular Libraries Screening Center, 2008).
The whole screen tested about 1,300 compounds, of which about 140 (11%) were called active. How the calls were made is not given here. Not all results are given here. Results with a measured potency or affinity are listed apart.

Molecular target: Prostaglandin E2 receptor EP2 subtype (Homo sapiens) (UniProt P43116)
Assay: compounds shifting PGE2 potency at EP2 – cell-based, human EP2, PGE2 EC50 shift, dose response (AID 1421)
Details: EP2-expressing cells, PGE2 EC50 shift by compound; at 20 µM

Prostaglandin E2 receptor EP2 subtype (Homo sapiens), sequence (P43116 whole entry, looked up): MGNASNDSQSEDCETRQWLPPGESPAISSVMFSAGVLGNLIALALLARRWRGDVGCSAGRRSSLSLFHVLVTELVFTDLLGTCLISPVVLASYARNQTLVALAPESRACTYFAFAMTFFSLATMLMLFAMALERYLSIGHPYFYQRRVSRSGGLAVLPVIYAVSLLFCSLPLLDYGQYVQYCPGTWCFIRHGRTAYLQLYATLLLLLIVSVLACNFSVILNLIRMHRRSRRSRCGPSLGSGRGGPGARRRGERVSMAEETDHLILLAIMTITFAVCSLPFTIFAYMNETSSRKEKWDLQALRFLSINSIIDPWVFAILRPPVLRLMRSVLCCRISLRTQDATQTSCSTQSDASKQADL

Structure (SMILES)	PGE2 EC50 with compound
C=CCn1c(SCC(N)=O)nc(C)cc1=O	0.82 nM (inactive)
C=CCn1c(SCc2c(C)noc2C)nc2sc(C)c(C)c2c1=O	0.57 nM (inactive)
CC(=O)Nc1ccc(C2=NN(c3ccccc3)C(c3cccs3)C2)cc1 (stereo unspecified)	0.32 nM (inactive)
CCCCCn1c(CN2CCN(c3cc(Cl)ccc3C)CC2)nc2c1c(=O)[nH]c(=O)n2C	1.94 nM (inactive)
Brc1ccc(Cn2c(-c3cncs3)nc3ccccc32)cc1	0.43 nM (inactive)
CCn1c2ccccc2c2cc(/C=N/n3c(C)nnc3C)ccc21	0.04 nM (inactive)
Cc1ccccc1OCc1nc2ccccc2c(=O)n1/N=C/c1ccco1	0.61 nM (inactive)
CN(c1ccccc1)C1CCCCC1NS(=O)(=O)c1ccc(Cl)cc1 (stereo unspecified)	0.38 nM (inactive)
N#CCSc1nc2c(c(C3CC=CCC3)c1C#N)CCC2 (stereo unspecified)	0.5 nM (inactive)
CN(CC(=O)Nc1ccccc1-c1ccccc1)Cc1ccccc1Cl	0.6 nM (inactive)
CSc1ccccc1NC(=O)COc1ccc(Cl)cc1C	0.35 nM (inactive)
C(=N\N1CCN(C2c3ccccc3-c3ccccc32)CC1)/c1cccnc1	0.43 nM (inactive)
COC(=O)c1c(NC(NC(=O)C(C)C)C(Cl)(Cl)Cl)sc2c1CCCC2 (stereo unspecified)	0.51 nM (inactive)
N/C(CSc1nc(-c2ccccc2)c(-c2ccccc2)o1)=N\O	0.37 nM (inactive)
O=C(O)CSc1cc(-c2ccccc2)nc2ccccc12	1.19 nM (inactive)
C=CCC(=O)OCCCCCCOc1ccc(C(=O)O)cc1	0.73 nM (inactive)
CC(C)Oc1ccc(/C=C(/NC(=O)c2ccccc2)C(=O)NCCC(=O)O)cc1	0.98 nM (inactive)
Cc1ccc(C(=O)OCC(=O)Nc2ccccc2Sc2ccccc2)cc1C	0.26 nM (inactive)
CN(/N=C/C=C/c1ccccc1)C1=NS(=O)(=O)c2ccccc21	0.14 nM (inactive)
CCC(C)(C)n1nnnc1C(c1ccncc1)N1CCC(Cc2ccccc2)CC1 (stereo unspecified)	1.27 nM (inactive)
CC1(c2cc([N+](=O)[O-])cc([N+](=O)[O-])c2)CC(C)(C)N(C(=O)c2ccccc2)c2ccccc21 (stereo unspecified)	0.35 nM (inactive)
CC1=CC(C)(C)N(S(=O)(=O)c2ccc(C)cc2)c2cc(C)ccc21	0.39 nM (inactive)
CCOP(=O)(OCC)c1nc(-c2ccccc2)oc1NCc1ccccc1	0.36 nM (inactive)
O=C(O)c1cccc(NN=C2c3ccccc3-c3ccccc32)c1	0.74 nM (inactive)
O=c1c2oc3ccccc3c2[nH]c(=S)n1-c1ccccc1	1.48 nM (inactive)
CN=C1CC(SC)=C1c1ccc(C)cc1	2.68 nM (inactive)
